Source: PubChem BioAssay AID1159580 (chemical genetic matrix, 2015)
“And” between values parts separate entries of the source, which are not always exact repeats. Identical values can stand only once. Among all 5,500 compounds or so, about 2,000 (36%) were called active. About 18% were inconclusive and are not listed. No stated cut-off is given here; in the data, active means normalized growth mostly below about 0.91 (no sharp cut-off); inconclusive means no clear call, values can overlap the other calls; inactive means mostly above about 0.92. Some of the results follow.

Experiment: chemical genetic growth profiling, strain panel (AID 1159580);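 further: tested at 20 µM; growth read once vehicle control cultures reached saturation at 30 °C; 1 = growth at the plate median or of vehicle wells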
Conditions: S. cerevisiae deletion strains, growth OD

Measured: normalized growth

CC(=O)Nc1ccc(OC(=O)c2ccccc2O)cc1
0.738 (active) and 0.924 (inactive): locus YJL095W, strain BCK1, stronger effect = lower value
active: locus YBR009C, strain hhf1, stronger effect = lower value 0.862 | locus YBR021W, strain FUR4, stronger effect = lower value 0.807 | locus YBR023C, strain chs3, stronger effect = lower value 0.908 | locus YCL011C, strain gbp2, stronger effect = lower value 0.87 | locus YCL016C, strain dcc1, stronger effect = lower value 0.91 | locus YCL061C, strain MRC1, stronger effect = lower value 0.917 | locus YCL069W, strain vba3, stronger effect = lower value 0.908 | locus YDL134C, strain PPH21, stronger effect = lower value 0.878 | locus YDR159W, strain sac3, stronger effect = lower value 0.842 | locus YDR195W, strain ref2 1.15 [resistant] | locus YDR392W, strain spt3, stronger effect = lower value 0.712 | locus YDR502C, strain sam2, stronger effect = lower value 0.913 | locus YER155C, strain BEM2 (second series), stronger effect = lower value 0.765 | locus YER167W, strain BCK2, stronger effect = lower value 0.873 | locus YGL240W, strain doc1, stronger effect = lower value 0.882 | locus YGL253W, strain hxk2, stronger effect = lower value 0.879 | locus YGR078C, strain PAC10, stronger effect = lower value 0.848 | locus YGR135W, strain pre9, stronger effect = lower value 0.847 | locus YGR252W, strain gcn5, stronger effect = lower value 0.608 | locus YHR142W, strain chs7, stronger effect = lower value 0.803 | locus YJL164C, strain tpk1, stronger effect = lower value 0.897 | locus YJR043C, strain POL32, stronger effect = lower value 0.754
inactive: locus YAL021C, strain ccr4, stronger effect = lower value 1 | locus YAL026C, strain drs2, stronger effect = lower value 0.949 | locus YAL030W, strain snc1, stronger effect = lower value 0.994 | locus YBL061C, strain skt5, stronger effect = lower value 0.972 | locus YBR171W, strain sec66, stronger effect = lower value 0.992 | locus YBR229C, strain ROT2, stronger effect = lower value 0.98 | locus YBR231C, strain swc5, stronger effect = lower value 0.992 | locus YBR279W, strain paf1, stronger effect = lower value 0.939 | locus YCL029C, strain bik1, stronger effect = lower value 0.954 | locus YCR088W, strain abp1, stronger effect = lower value 0.929 | locus YDL005C, strain med2, stronger effect = lower value 0.996 | locus YDL035C, strain GPR1, stronger effect = lower value 0.911 | locus YDL040C, strain nat1, stronger effect = lower value 0.99 | locus YDL074C, strain BRE1, stronger effect = lower value 0.788 | locus YDL101C, strain DUN1, stronger effect = lower value 0.947 | locus YDL185W, strain tfp1, stronger effect = lower value 0.954 | locus YDL192W, strain arf1, stronger effect = lower value 0.967 | locus YDR001C, strain nth1, stronger effect = lower value 0.959 | locus YDR069C, strain doa4, stronger effect = lower value 0.999 | locus YDR101C, strain arx1, stronger effect = lower value 0.937 | locus YDR137W, strain rgp1, stronger effect = lower value 0.958 | locus YDR162C, strain NBP2, stronger effect = lower value 0.943 | locus YDR297W, strain sur2, stronger effect = lower value 0.977 | locus YDR318W, strain mcm21, stronger effect = lower value 0.93 | locus YDR334W, strain swr1, stronger effect = lower value 0.962 | locus YDR335W, strain msn5, stronger effect = lower value 0.977 | locus YDR388W, stronger effect = lower value 0.944 | locus YEL003W, strain gim4, stronger effect = lower value 0.978 | locus YEL037C, strain rad23, stronger effect = lower value 0.968 | locus YEL061C, strain CIN8 (second series), stronger effect = lower value 0.971 | locus YEL061C, strain CIN8, stronger effect = lower value 0.98 | locus YER015W, strain faa2, stronger effect = lower value 0.934 | locus YER016W, strain bim1, stronger effect = lower value 0.933 | locus YER110C, stronger effect = lower value 0.951 | locus YER111C, strain swi4, stronger effect = lower value 0.991 | locus YER155C, strain BEM2, stronger effect = lower value 0.945 | locus YFR010W, strain ubp6, stronger effect = lower value 0.944 | locus YGL078C, strain dbp3, stronger effect = lower value 0.97 | locus YGL086W, strain mad1, stronger effect = lower value 0.935 | locus YGL167C, strain pmr1, stronger effect = lower value 1.01 | locus YGL173C, strain kem1, stronger effect = lower value 0.959 | locus YGL227W, strain vid30, stronger effect = lower value 0.959 | locus YGL248W, strain PDE1, stronger effect = lower value 0.904 | locus YHR013C, strain ard1, stronger effect = lower value 0.915 | locus YHR027C, strain rpn1, stronger effect = lower value 0.945 | locus YHR030C, strain SLT2, stronger effect = lower value 0.968 and 0.921 | locus YHR079C, strain IRE1 (second series), stronger effect = lower value 0.927 | locus YHR079C, strain IRE1, stronger effect = lower value 0.904 | locus YHR094C, strain hxt1, stronger effect = lower value 0.954 | locus YHR129C, strain ARP1, stronger effect = lower value 0.948 | locus YHR200W, strain rpn10, stronger effect = lower value 0.934 | locus YIL066C, strain RNR3, stronger effect = lower value 0.89 | locus YIL073C, strain SPO22, stronger effect = lower value 0.854 | locus YIL125W, strain kgd1, stronger effect = lower value 0.95 | locus YIR030C, strain dcg1, stronger effect = lower value 0.933 | locus YJL092W, strain hpr5, stronger effect = lower value 0.946 | locus YJL095W, strain BCK1 (second series), stronger effect = lower value 0.96 | locus YJL115W, strain asf1, stronger effect = lower value 0.989 | locus YJL129C, strain trk1, stronger effect = lower value 0.974 | locus YJL134W, strain LCB3, stronger effect = lower value 0.985 | locus YJL154C, strain vps35, stronger effect = lower value 0.985 | locus YJL166W, strain qcr8, stronger effect = lower value 0.952 | locus YJL168C, strain set2, stronger effect = lower value 0.958 | locus YJL187C, strain SWE1 (second series), stronger effect = lower value 0.93 | locus YJL187C, strain SWE1, stronger effect = lower value 0.985
